Assay outcomes as filed in PubChem BioAssay.
Shown are actives, neighbours in structure and some others; about 21% of the full set was active somewhere.
Pf growth 48h = Primary qHTS for delayed death inhibitors of the malarial parasite plastid, 48 hour incubation. P. falciparum luciferase growth in erythrocytes, 48 h. Potency, µM (doses to about 28.7 µM), for inactives: at the highest dose activity change, negative = inhibition, actives largely listed as inhibitors. 310,000 tested, 5.9% active; active = well fitted inhibition curve with a large enough effect; inconclusive = small, poorly fitted or top-dose-only effect, or another doubt; inactive = no such curve, though single readings can be large or run the other way; also: potency is read from the fitted curve at half-maximal effect; % is scaled to controls: 0 for no effect and ±100 for the full control effect
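Cell-based growth assay: transgenic P. falciparum expressing firefly luciferase, cultured in red cells within RPMI 1640 containing 0.5% w/v Albumax, 24 mM bicarbonate and gentamycin. A drop in luciferase activity indicates inhibition.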
NS1 function inh = qHTS Assay for Inhibitors of Influenza NS1 Protein Function; Potency, µM (highest dose often 46.1 µM), without a hit: at the top dose activity, positive = more growth; 270,000 tested, 0.4% active; AID 2326, 2010; also: potency is read from the fitted curve at half-maximal effect; actives are rising curves; nearly all actives have a fitted effect of over 50% in size
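Read-out: OD600 growth recovery of NS1-expressing budding yeast. Cells grown overnight at 30C in -URA glucose medium, washed, resuspended and diluted 1:100 in 2% galactose assay medium, pH 6.0. Same strain lacking NS1 served as positive control.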
Shiga toxin inh = A qHTS for Small Molecule Inhibitors of Shiga Toxin; Vero cells, Shiga toxin protein synthesis inhibition reporter; inhibition, % at 38.7 µM; 290,000 tested, 9.2% active; AID 2315, 2010; in the data active = inhibition mostly above about 28%, no sharp cut-off; inactive = mostly below about 43%; also: 0% is about no effect
SARS PLpro yeast = qHTS of Yeast-based Assay for SARS-CoV PLP; Potency, µM (doses to about 32.9 µM), for the others: at the highest dose activity, positive = growth rescue, hits mostly activators; 330,000 tested, 0.19% active; S. cerevisiae expressing SARS-CoV PLpro, growth rescue; AID 485353, 2010; also: potency is read from the fitted curve at half-maximal effect; 0% is about no effect; nearly all actives have a fitted effect of over 55% in size
Cycloheximide cs = Cycloheximide Counterscreen for Small Molecule Inhibitors of Shiga Toxin; cell reporter, cycloheximide protein synthesis inhibition counterscreen; max response, %; 300,000 tested, 12% active; AID 2314, 2010; in the data active = max response mostly above about 13%, no sharp cut-off; inactive = mostly below about 14%; also: read at 38.3 µM for the half of the compounds with a filed dose; 0% is about no effect
Pf growth 96h = Primary qHTS for delayed death inhibitors of the malarial parasite plastid, 96 hour incubation; AID 504834, 2011; P. falciparum luciferase reporter growth, 96 h; Potency, µM (highest dose often 28.7 µM), for inactives: top-dose activity change, negative = inhibition, usual class: inhibitors; 320,000 tested, 6.9% active; active = well fitted inhibition curve with a large enough effect; inconclusive = small, poorly fitted or top-dose-only effect, or another doubt; inactive = no such curve, though single readings can be large or run the other way; also: potency is read from the fitted curve at half-maximal effect; % is scaled to controls: 0 for no effect and ±100 for the full control effect
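Two-generation exposure (96 h) targets delayed-death phenotype. Reporter parasites carrying integrated firefly luciferase, in red cells at 2% hematocrit and 0.05% parasitemia final, kept at 37 C, 5% CO2; luminescence loss indicates inhibition.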
Starred values were filed as active, the others as inactive; i = inactive; ? = inconclusive; / = no result given; [ ] = another dose, or the depositor's remark. Unless noted, calls follow the shape of the full dose curve.

SMILES | Pf growth 48h | NS1 function inh | Shiga toxin inh | SARS PLpro yeast | Cycloheximide cs | Pf growth 96h
CCSc1ccc(-c2ccc(C)cc2)nn1 | i | / | 65* | 3% | 28* | 446%
Brc1ccccc1OCCCOc1cccc2cccnc12 | 57% | -105% | / | -11% | 33* | ?
Cc1cc(=O)oc2cc(NC(=O)c3cc([N+](=O)[O-])ccc3N3CCOCC3)ccc12 | 0% | 1% | 2 | 3% | 5 | ?
Cc1cccc(C)c1NC(=O)COC(=O)c1c2c(nc3ccccc13)/C(=C\c1ccc3c(c1)OCO3)CCC2 | 8.3µM* | 0% | 44* | -4% | 18* | ?
COc1cc2[nH]c(=O)n(CCC(=O)N3CCN(c4cc(Cl)ccc4C)CC3)c(=O)c2cc1OC | 12µM* | 19% | 8 | -1% | -2 | 0%
COc1ccc2nc(NC(=O)CN3CCOCC3)sc2c1 | 62% | -4% | 24 | -9% | 58* | /
Cc1cc(C)n(-c2cc(N3CCN(C(=O)c4ccc(C(C)(C)C)cc4)CC3)ccc2[N+](=O)[O-])n1 | 4.7µM* | 15% | -11 | 1% | 7 | 9.3µM*
CCn1cc(SCC(=O)N2CCOCC2)c2ccccc21 | 62% | -12% | 68* | 4% | 30* | 34%
Cc1ccc(NC(=S)NCC(O)c2ccccc2)c(C)c1 (centres undefined) | -20% | 4% | 8 | 2% | 2 | -22%
Cc1cc2c(cc1S(=O)(=O)Nc1cccc(F)c1)n(C)c(=O)c(=O)n2C | 19% | 12% | 2 | 0% | 1 | ?
Cn1ccnc1SCC(=O)Nc1sccc1C#N | 18% | 0% | 14 | -7% | 11* | 63%
Cc1ccc(-c2sc(-c3ccccc3)nc2CC(=O)Nc2ccccc2F)cc1 | ? | -2% | -5 | 6% | 0 | -81%
COc1cc2cc(CN(CCc3ccccc3C)C(=S)NCCCN(C)C)c(=O)[nH]c2cc1OC | 13µM* | 7% | -14 | -21% | -2 | ?
CC(=O)N/C(N)=N/c1nc2cc(C)ccc2o1 | 214% | 4% | 63* | 0% | 37* | 274%
CCC1CCCCN1CC(=O)c1ccc(OC(F)F)cc1 (centres undefined) | ? | -2% | -2 | 7% | 3 | ?
COC(=O)c1sccc1NS(=O)(=O)c1ccccc1[N+](=O)[O-] | -5% | / | / | 3% | / | 14%
COCc1cc(C)nc(SCC(=O)Nc2ccc3[nH]c(=O)[nH]c3c2)c1C#N | 14% | 7% | 27 | 0% | -1 | -19%
CCCn1nc2ccccc2c1P(=N)(N1CCOCC1)N1CCOCC1 | 12% | 0% | 16 | 20% | 12 | 12µM*
Cc1nc2nc(-c3ccc(Cl)cc3)[nH]n2c(=O)c1C | 144% | -2% | 38* | -13% | 5 | 208%
O=C(Nc1ccc2oc(-c3cccnc3)nc2c1)c1ccc([N+](=O)[O-])o1 | ? | -3% | 34 | -1% | 32 | ?
COc1cccc(CNC(=O)c2ccccc2C(=O)NC(C)(C)C(=O)NCc2cccc(OC)c2)c1 | ? | -21% | -5 | 2% | -3 | ?
Cc1cc(C(=O)CSc2nnnn2C)c(C)n1-c1ccc2c(c1)OCCO2 | 1% | 4% | 142* | -14% | 37* | /
Cc1ccc2oc(-c3cccc(NC(=O)c4ccc(Br)o4)c3)nc2c1 | / | -3% | 38 | 9% | 26* | 125%
CCOc1ccc(CNc2ccc3c(c2)ncn3C)cc1 | -13% | -7% | 38* | -11% | 35* | 10µM*
NS(=O)(=O)c1ccc(NC(=S)Nc2cc(Cl)c(Cl)cc2Cl)cc1 | -7% | -1% | -5 | 3% | 4 | 33%
SMILES | Pf growth 48h | NS1 function inh | Shiga toxin inh | SARS PLpro yeast | Cycloheximide cs | Pf growth 96h
O=[N+]([O-])/C=C1\C=CC=CN1Cc1ccc(Cl)cc1 | 15% | 2% | -6 | 1% | -4 | -6%
COc1ccc2cc1Oc1ccc(cc1)C[C@@H]1c3c(cc(OC)c4c3Oc3cc5c(cc3O4)CCN[C@H]5C2)CCN1C | / | -8% | / | / | / | /
CCOC(=O)C1CCN(c2nc(N)c3c(N)nc(SCC(=O)O)cc3c2C#N)CC1 | 2.6µM* | 5% | -15 | 0% | -3 | 2.6µM*
CCCC(=O)NCc1ccc2c(c1)cc(C)n2C | -23% | ? | -15 | -12% | -6 | 244%
CCCc1nc2ccccc2c(=O)n1/N=C/c1ccc(O)cc1 | 12µM* | -8% | -14 | 0% | -2 | ?
CN(C)C1C(=O)C(C(N)=O)=C(O)C2(O)C(=O)C3=C(O)c4c(O)cccc4C(C)(O)C3CC12 (centres undefined) | ? | 4% | -7 | 6% | -3 | 0.93µM*
CC(=O)c1ccc(NC(=O)CCc2nnc3ccc(N4CCCC4)nn23)cc1 | 14% | 2% | 50* | 1% | 31* | 15%
Cc1nn(C(C)C(=O)NC2CC2)c(=O)c2nn(-c3ccccc3)c(C)c12 (centres undefined) | 7% | 10% | -6 | 2% | -6 | ?
COc1ccccc1C(c1nnnn1C(C)(C)C)N1CCCc2ccccc21 (centres undefined) | ? | 7% | -12 | 1% | -7 | ?
O=C(O)CSc1nc2sc3c(c2c(=O)n1Cc1ccccc1)CCCCC3 | 55% | 11% | 40* | -3% | 26* | 43%
COc1ccccc1C1C=C(c2ccc(C)cc2)Nc2nnnn21 (centres undefined) | -17% | -2% | 54 | -9% | 16 | ?
Cc1cccc(CC(C)NC(=O)c2oc3c(F)cccc3c2C)n1 (centres undefined) | 12% | -9% | 29* | 1% | 15* | ?
CCCOc1ccc(-c2nc3c(c(=O)[nH]c(=O)n3Cc3ccccc3)n2CCO)cc1OCC | ? | 3% | -17 | 1% | -6 | ?
N/C(=N\N=C\c1ccc2c(c1)OCO2)c1nonc1N | 315% | 7% | 75* | 1% | 45* | 411%
Cc1c(O)nc2ccccn2c1=O | 0% | 0% | 19 | 0% | -3 | 73%
Nc1c(Cl)cc(C2=NCCn3c2c2ccc([N+](=O)[O-])cc2[n+]3[O-])cc1Cl | 13µM* | / | / | 1% | / | ?
Cc1ccc(C(=O)OCC(=O)NCc2cccs2)cc1 | 18% | 5% | 14 | -2% | -2 | 17%
CC1CC(=O)c2cnc(Nc3ccccc3)nc2C1 (centres undefined) | 230% | -8% | 55 | 8% | 48* | /
CCC(=O)c1ccc(OCC(=O)OCC(=O)N2c3ccccc3CC2C)cc1 (centres undefined) | 0% | / | / | ? | / | 3%
Cc1ccc(NC(=O)c2ccccc2)s1 | -52% | -34% | 100* | -21% | 39* | 11%
Cc1ccc(SCC(=O)NCc2ccncc2)cc1 | -1% | 11% | -8 | -1% | -2 | 86%
CN(C)c1ccc(/C=N/Nc2cccc(C(=O)O)c2)cc1 | 123% | -6% | 198* | 2% | 68* | ?
O=[N+]([O-])c1ccc(CNCCc2ccccc2)cc1 | 20% | -2% | / | 2% | 2 | 13µM*
COC(=O)C1C(=O)NC(SC)=C(C#N)C1c1ccccc1F (centres undefined) | 11% | -1% | -2 | 23% | -1 | -25%
